In the supplement of paper PMC4709259:
Where a name gives a salt, the structure may show the parent alone. ± gives the standard deviation.

Assays:
Jurkat [1] = experiment: mean cell size (FSC-A) relative to DMSO control (fraction of control); higher = larger cells; settings: 48 h
In short: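 Jurkat cells seeded at 600 cells/µl were incubated 1 h, then exposed for 48h to the Enzo Screen-Well FDA Approved Drug Library v2.0 at 25µM in 0.9% (v/v) final DMSO. Drugs that cut counts below 20% of controls were diluted 10-fold and retested, down to 25nM. Cell count and mean cell size (forward scatter area) were read on an Accuri C6 flow cytometer, relative to solvent-only controls. Plates held 6-12 controls; values are means of 3 biological replicates.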

Jurkat [2] = experiment: cell count relative to DMSO control (fraction of control); higher = more cells (less growth inhibition); settings: 48 h

Row | Structure (SMILES) | mean cell size (Jurkat [1]) | cell count (Jurkat [2])
1 | CNCC[C@@H](Oc1ccccc1C)c1ccccc1 [Atomoxetine·HCl] (concentration: 25 µM) | 0.996 ± 0.05 | 0.81 ± 0.12
2 | NNc1nncc2ccccc12 [Hydralazine·HCl] (concentration: 25 µM) | 0.98 ± 0.075 | 0.537 ± 0.045
3 | O=C(O)c1cc(/N=N/c2ccc(S(=O)(=O)Nc3ccccn3)cc2)ccc1O [Sulfasalazine] (concentration: 25 µM) | 0.965 ± 0.024 | 0.914 ± 0.11
4 | Nc1ccc(C(=O)NCC(=O)O)cc1 [Aminohippurate·Na] (concentration: 25 µM) | 0.995 ± 0.044 | 0.792 ± 0.089
5 | CN(CCOc1ccc(NS(C)(=O)=O)cc1)CCc1ccc(NS(C)(=O)=O)cc1 [Dofetilide] (concentration: 25 µM) | 0.962 ± 0.015 | 0.872 ± 0.084
6 | Cc1ccc(O)c([C@H](CCN(C(C)C)C(C)C)c2ccccc2)c1 [Tolterodine Tartrate] (concentration: 25 µM) | 0.935 ± 0.022 | 1.14 ± 0.059
7 | CNS(=O)(=O)Cc1ccc2[nH]cc(CCN(C)C)c2c1 [Sumatriptan Succinate] (concentration: 25 µM) | 0.955 ± 0.031 | 0.738 ± 0.1
8 | CC1=Nc2ccc(Cl)cc2S(=O)(=O)N1 [Diazoxide] (concentration: 25 µM) | 1.01 ± 0.064 | 0.916 ± 0.04
9 | Nc1ccn([C@H]2CC[C@@H](CO)O2)c(=O)n1 [Zalcitabine (2',3'-Dideoxycytidine)] (concentration: 25 µM) | 1.31 ± 0.061 | 0.336 ± 0.073
10 | CCCCC[C@H](O)/C=C/[C@H]1[C@H](O)CC(=O)[C@@H]1C/C=C\CCCC(=O)O [Dinoprostone] (concentration: 25 µM) | 0.88 ± 0.019 | 0.399 ± 0.11
11 | Cc1nccn1CC1CCc2c(c3ccccc3n2C)C1=O (centres undefined) [Ondansetron] (concentration: 25 µM) | 0.97 ± 0.028 | 0.816 ± 0.074
12 | Nc1nc2ccc(OC(F)(F)F)cc2s1 [Riluzole·HCl] (concentration: 2.5 µM) | 1.01 ± 0.028 | 0.573 ± 0.029
13 | C[C@@H](c1ncncc1F)[C@](O)(Cn1cncn1)c1ccc(F)cc1F [Voriconazole] (concentration: 25 µM) | 0.963 ± 0.043 | 0.682 ± 0.1
14 | Clc1ccc2c(c1)C(N1CCNCC1)=Nc1ccccc1O2 [Amoxapine] (concentration: 25 µM) | 1.03 ± 0.013 | 0.538 ± 0.073
15 | NC(=O)c1cnccn1 [Pyrazinamide] (concentration: 25 µM) | 1 ± 0.031 | 0.808 ± 0.066
16 | COc1cc(CNC(=O)CCCC/C=C/C(C)C)ccc1O [Capsaicin] (concentration: 25 µM) | 0.903 ± 0.021 | 0.901 ± 0.08
17 | Cc1nc2n(c(=O)c1CCN1CCC(c3noc4cc(F)ccc34)CC1)CCCC2O (centres undefined) [Paliperidone] (concentration: 25 µM) | 0.985 ± 0.043 | 1.06 ± 0.063
18 | Cc1cc(NS(=O)(=O)c2ccc(N)cc2)no1 [Sulfamethoxazole] (concentration: 25 µM) | 0.962 ± 0.036 | 0.809 ± 0.063
19 | O=P(O)(O)C(O)(Cn1ccnc1)P(=O)(O)O [Zoledronic Acid Monohydrate] (concentration: 25 µM) | 0.938 ± 0.031 | 0.296 ± 0.11
20 | CC[C@H]1OC(=O)[C@H](C)[C@@H](O[C@H]2C[C@@](C)(OC)[C@@H](O)[C@H](C)O2)[C@H](C)[C@@H](O[C@@H]2O[C@H](C)C[C@H](N(C)C)[C@H]2O)[C@](C)(OC)C[C@@H](C)C(=O)[C@H](C)[C@@H](O)[C@]1(C)O [Clarithromycin] (concentration: 25 µM) | 0.977 ± 0.057 | 1.05 ± 0.078
21 | O=NN(CCCl)C(=O)NCCCl [Carmustine] (concentration: 25 µM) | 1.066 ± 0.0089 | 0.767 ± 0.014
22 | C=CC[N+]1([C@H]2C[C@H]3[C@@H]4CC[C@H]5C[C@H](O)[C@@H](N6CCOCC6)C[C@]5(C)[C@H]4CC[C@]3(C)[C@H]2OC(C)=O)CCCC1 [Rocuronium Bromide] (concentration: 25 µM) | 0.952 ± 0.043 | 0.337 ± 0.086
23 | CC(S)C(=O)NCC(=O)O (centres undefined) [Tiopronin] (concentration: 25 µM) | 0.956 ± 0.016 | 0.864 ± 0.17
24 | COc1ccc(CC2c3cc(OC)c(OC)cc3CC[N+]2(C)CCC(=O)OCCCCCOC(=O)CC[N+]2(C)CCc3cc(OC)c(OC)cc3C2Cc2ccc(OC)c(OC)c2)cc1OC (centres undefined) [Atracurium Besylate] (concentration: 25 µM) | 1.04 ± 0.008 | 0.264 ± 0.023
25 | C[C@H]1C[C@@H]2[C@H]([C@@H](O)C[C@@]3(C)[C@H]2CC[C@]3(O)C(=O)CO)[C@@]2(C)C=CC(=O)C=C12 [Methylprednisolone] (concentration: 25 µM) | 0.908 ± 0.013 | 0.873 ± 0.025
26 | NS(=O)(=O)c1cc2c(cc1C(F)(F)F)NC(Cc1ccccc1)NS2(=O)=O (centres undefined) [Bendroflumethiazide] (concentration: 25 µM) | 0.957 ± 0.041 | 0.902 ± 0.08

Row | Structure (SMILES) | mean cell size (Jurkat [1]) | cell count (Jurkat [2])
27 | CN[C@@H]1[C@H](O[C@H]2[C@H](O[C@H]3[C@H](O)[C@@H](O)[C@H](N=C(N)N)[C@@H](O)[C@@H]3N=C(N)N)O[C@@H](C)[C@]2(O)C=O)O[C@@H](CO)[C@H](O)[C@H]1O [Streptomycin Sulfate] (concentration: 25 µM) | 0.996 ± 0.028 | 0.791 ± 0.011
28 | Cc1ccccc1C(OCCN(C)C)c1ccccc1 (centres undefined) [Orphenadrine Citrate] (concentration: 25 µM) | 0.975 ± 0.056 | 0.742 ± 0.13
29 | CC(C)NCC(O)COc1cccc2[nH]ccc12 (centres undefined) [Pindolol] (concentration: 25 µM) | 0.976 ± 0.065 | 0.644 ± 0.16
30 | CO/N=C1\CN(c2nc3c(cc2F)c(=O)c(C(=O)O)cn3C2CC2)CC1CN (centres undefined) [Gemifloxacin] (concentration: 25 µM) | 1.09 ± 0.03 | 0.591 ± 0.16
32 | CCOC(=O)N1CCC(=C2c3ccc(Cl)cc3CCc3cccnc32)CC1 [Loratadine] (concentration: 25 µM) | 0.938 ± 0.034 | 0.367 ± 0.031
33 | COc1ccc(OC)c(C(O)CNC(=O)CN)c1 (centres undefined) [Midodrine·HCl] (concentration: 25 µM) | 0.942 ± 0.065 | 0.55 ± 0.15
34 | C[C@]12CC[C@@H]3c4ccc(O)cc4CC[C@H]3[C@@H]1CC[C@@H]2O [Estradiol] (concentration: 25 µM) | 0.892 ± 0.026 | 0.711 ± 0.1
35 | COc1c(N2CCNC(C)C2)c(F)cc2c(=O)c(C(=O)O)cn(C3CC3)c12 (centres undefined) [Gatifloxacin] (concentration: 25 µM) | 0.956 ± 0.024 | 0.661 ± 0.17
36 | CC1=C(C/C=C(\C)CCC[C@H](C)CCC[C@H](C)CCCC(C)C)C(=O)c2ccccc2C1=O [Phytonadione] (concentration: 25 µM) | 0.986 ± 0.024 | 0.886 ± 0.1
37 | C[C@H](CCC(=O)O)[C@H]1CC[C@H]2[C@@H]3[C@H](O)C[C@@H]4C[C@H](O)CC[C@]4(C)[C@H]3CC[C@]12C [Chenodiol (Chenodeoxycholic Acid)] (concentration: 25 µM) | 0.946 ± 0.037 | 0.838 ± 0.13
38 | COC(=O)CCC(=O)CN [Methyl Aminolevulinate·HCl] (concentration: 25 µM) | 0.99 ± 0.033 | 0.739 ± 0.074
39 | Clc1ccc(CSC(Cn2ccnc2)c2ccc(Cl)cc2Cl)cc1 (centres undefined) [Sulconazole Nitrate] (concentration: 25 µM) | 0.953 ± 0.023 | 0.923 ± 0.11
40 | Nc1ccn([C@@H]2O[C@H](CO)[C@@H](O)[C@@H]2O)c(=O)n1 [Cytarabine] (concentration: 25 nM) | 1.18 ± 0.05 | 0.297 ± 0.088
41 | OC(c1cc(C(F)(F)F)nc2c(C(F)(F)F)cccc12)C1CCCCN1 (centres undefined) [Mefloquine·HCl] (concentration: 2.5 µM) | 0.9935 ± 0.0057 | 0.813 ± 0.087
42 | CC(=O)OCC(=O)[C@@]1(O)CC[C@H]2[C@@H]3CCC4=CC(=O)CC[C@]4(C)[C@H]3[C@@H](O)C[C@@]21C [Hydrocortisone Acetate] (concentration: 25 µM) | 0.959 ± 0.045 | 0.716 ± 0.12
43 | CC(=O)O[C@]1(C(C)=O)CC[C@H]2[C@@H]3C=C(C)C4=CC(=O)CC[C@]4(C)[C@H]3CC[C@@]21C [Megestrol Acetate] (concentration: 25 µM) | 0.9825 ± 0.0053 | 0.704 ± 0.059
44 | CCCC(CCC)C(=O)O [Valproic Acid] (concentration: 25 µM) | 0.986 ± 0.028 | 0.728 ± 0.029
45 | CCCN[C@H]1CCc2nc(N)sc2C1 [Pramipexole Dihydrochloride Monohydrate] (concentration: 25 µM) | 1 ± 0.037 | 0.631 ± 0.011
46 | CO/N=C(\C(=O)N[C@@H]1C(=O)N2C(C(=O)O)=C(CSc3nc(=O)c(=O)[nH]n3C)CS[C@H]12)c1csc(N)n1 [Ceftriaxone·Na] (concentration: 25 µM) | 0.969 ± 0.028 | 1.06 ± 0.073
47 | Nc1nc(Cl)nc2c1ncn2[C@H]1C[C@H](O)[C@@H](CO)O1 [Cladribine] (concentration: 250 nM) | 1.17 ± 0.034 | 0.268 ± 0.024
48 | CC[C@H](C)C(=O)O[C@H]1C[C@@H](C)C=C2C=C[C@H](C)[C@H](CC[C@@H]3C[C@@H](O)CC(=O)O3)[C@H]21 [Lovastatin] (concentration: 25 µM) | 1.16 ± 0.046 | 0.664 ± 0.15
49 | CCOC(=O)[C@H](CCc1ccccc1)N[C@@H](C)C(=O)N1CCC[C@H]1C(=O)O [Enalapril] (concentration: 25 µM) | 1.01 ± 0.029 | 0.733 ± 0.042
50 | c1ccc2c(c1)CCCC2C1=NCCN1 (centres undefined) [Tetrahydrozoline·HCl] (concentration: 25 µM) | 0.9443 ± 0.007 | 1.16 ± 0.094
51 | CCCN(CCC)S(=O)(=O)c1ccc(C(=O)O)cc1 [Probenecid] (concentration: 25 µM) | 0.993 ± 0.012 | 0.595 ± 0.13
52 | C[C@@H](O)[C@H]1C(=O)N2C(C(=O)O)=C(S[C@@H]3CN[C@H](C(=O)N(C)C)C3)[C@H](C)[C@H]12 [Meropenem] (concentration: 25 µM) | 0.944 ± 0.015 | 0.939 ± 0.078
